TDP1 cell CPT = growth inhibition of DT40 Tdp1-/-;hTDP1 cells with camptothecin (screen for TDP1 inhibitors) | Potency, µM (highest dose often 46.2 µM), inactives show at the top dose activity change, negative = growth inhibition, hits mostly inhibitors | actives 12% (n = 420,000) | chicken DT40 Tdp1-/-;hTDP1 cells + 20 nM CPT, ATP luminescence, 48 h; note: potency is the fitted concentration of half-maximal effect; nearly all actives have a fitted effect of over 55% in size
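Chicken DT40 Tdp1-/- cells stably complemented with human TDP1 were seeded at 400 cells/well in medium containing 20 nM camptothecin, exposed to pin-transferred compounds, and grown at 37 °C for at least 48 hr. Viability was read as ATP luminescence.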
HT1080 IDH1KD tx = HT-1080 IDH1 knockdown cell toxicity (counter line); HT-1080 IDH1 knockdown viability, ATP luminescence, 48 h; Potency, µM (top dose mostly 46.1 µM), for the others: at the top dose activity, negative = toxicity, usual class: cytotoxic; actives 2% (n = 360,000); AID 686971;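 note: potency is the fitted concentration of half-maximal effect; 0% = DMSO wells and -100% = cell-free medium wells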
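Cytotoxicity counter-line: IDH1KD HT-1080, 48 h, CellTiter-Glo. Curves classed by r2, magnitude and activity.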
DT40 TDP1 no CPT = qHTS for Inhibitors of human tyrosyl-DNA phosphodiesterase 1 (TDP1): qHTS in cells in absence of CPT | DT40 Tdp1-/- hTDP1 cells, no CPT, ATP luminescence, 48 h | Potency, µM (titrated, usually from 46.2 µM), for inactives: at the highest dose activity change, negative = growth inhibition, actives largely listed as inhibitors | actives 15% (n = 420,000); note: potency is the fitted concentration of half-maximal effect; nearly all actives have a fitted effect of over 55% in size
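A cellular qHTS used chicken DT40 cells lacking endogenous Tdp1 but carrying stably transfected human TDP1. Compounds were applied without camptothecin, and cell growth kinetics were judged by ATP-dependent luminescence after ≥48 hr.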
IL-1B inflam inh = inflammasome signaling inhibition, IL-1 beta readout | actives 4.7% (n = 360,000) | AID 743279 | activity change, % at 57.5 µM | THP-1 LPS/ATP IL-1B secretion, AlphaLISA, 16 h; hits give low values; in the data active = activity change below about -50%; inconclusive = mostly about -30% to -49%
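Secreted IL-1B measured by AlphaLISA bead assay after 16 h compound exposure of THP-1 cells; compounds (final up to 57.5 uM) added 1 h before LPS (250 ng/mL) and ATP (1.25 mM) stimulation; lower signal means less secretion.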
HT1080-NT tox = kills 2HG-producing HT-1080-NT fibrosarcoma cells; HT-1080-NT fibrosarcoma viability, CellTiter-Glo ATP luminescence, 48 h; Potency, µM (top dose mostly 46.1 µM), inactives show at the top dose activity, negative = less viability, hits mostly cytotoxic; actives 1.6% (n = 360,000); AID 686970;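 note: NT is the 2HG producing partner of a matched IDH1 knockdown line; potency is the fitted concentration of half-maximal effect; 0% = DMSO-treated cells and -100% = media-only wells without cells; nearly all actives have a fitted effect of over 55% in size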
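Luminescent CellTiter-Glo readout after 48 hours of compound exposure at 37 degrees C defined viability of HT-1080-NT cells. Activity was normalized to DMSO wells and cell-free media wells; concentration-response curves were fitted and assigned curve classes.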
Active calls of the source: *; ? = inconclusive; . = no result shown; ! = not confirmed by another sample. Hits are enriched below; roughly 19% of the tested compounds scored in any of these assays. Unless noted, calls come from the whole dose curve; as a rule, active = well fitted curve in the direction sought with a large enough effect; inconclusive = small, poorly fitted or top-dose-only effect, or another doubt; inactive = no such curve, though single readings can be large; an effect the other way counts as inactive or inconclusive. Unless noted, % is set by controls: 0 for no effect and ±100 for the full control effect.

SMILES	TDP1 cell CPT	HT1080 IDH1KD tx	DT40 TDP1 no CPT	IL-1B inflam inh	HT1080-NT tox
Nc1ncnn1Cc1ccccc1	9%	8%	4%	6	8%
CCCCCCCCCCCCCCCC(=O)OC[C@@H](O)[C@H]1OC[C@H](O)[C@H]1O	4%	.	-14%	.	.
CCOC(=O)C1=CC[C@H]2c3c(c4ccccc4n3C)C(=O)C1N2C(=O)OC(C)(C)C	?	-6%	?	-7	0%
COc1ccc(C(NC(=O)C2CCN(CCOc3ccccc3)CC2)c2ccccn2)cc1 (stereo unspecified)	14%	2%	-7%	-13	-4%
COc1ccccc1CC(=O)Nc1cc(OC)c(NC(=O)c2ccccc2)cc1OC	-59%	-19%	13µM*	-21	-2%
COc1cccc(-c2sc3ccc(OC)cc3c2C#CC2(O)CCCCC2)c1	?	?	23µM*	-25	?
CCCn1c(=O)c2sccc2n2c(CCCC(=O)N3CCN(c4cccc(Cl)c4)CC3)nnc12	?	.	12µM*	.	.
CCCOC(=O)c1c(-c2ccccc2)c(-c2ccccc2)nn(C)c1=O	21µM*	.	15µM*	.	.
CCN(CC)S(=O)(=O)c1cccc(C(=O)Oc2cccnc2)c1	-16%	0%	-19%	0	-2%
CCOc1ccccc1Nc1nc(-c2sc(NC(=O)c3ccco3)nc2C)cs1	15µM*	-11%	15µM*	21	2%
Cc1csc(SCCn2c(N3CCN(c4ccccc4)CC3)nc3c2c(=O)[nH]c(=O)n3C)n1	16µM*	6%	26µM*	-4	-5%
COc1ccc(CCNc2oc(COc3ccc(F)cc3)nc2C#N)cc1	18µM*	-24%	?	-25	-29%
Cc1ccc(NC(=O)C2(C)CCN2CCc2ccccc2)cc1 (stereo unspecified)	?	-10%	?	0	-22%
C[C@@H]1C=CC(=O)O[C@@H]1c1ccc(Cl)cc1	7.3µM*	?	7.3µM*	-108*	?
CCOC(=O)N1CCN(c2nnc(-c3ccccc3)c3ccccc23)CC1	-8%	-14%	?	?	-3%
COc1cccc(CNC(=O)CN2C(=O)CSc3ccc(S(=O)(=O)N4CCCC4)cc32)c1	0%	-7%	?	-6	1%
Cc1cccc(CCN(C(=O)c2snc(C(N)=O)c2N)C(C(=O)NCC2CCCO2)c2ccc(F)cc2)c1 (stereo unspecified)	?	-29%	?	-52*	-1%
CC(C)C[C@@]12C(=O)N(c3cccc(F)c3)C(=O)N1[C@H](c1ccc(F)cc1)[C@@H]1C(=O)N(C3CCCCC3)C(=O)[C@@H]12	?	1%	?	-4	1%
CCC1CN(C(=O)NCc2ccc(C)cc2)c2cc(C)ccc2O1 (stereo unspecified)	23µM*	9%	15µM*!	0	4%
O=C(C1CCCC1)N1CCN=C1SCc1cccc([N+](=O)[O-])c1	5%	-3%	?	-29	-7%
Cc1nn(-c2ccccc2)c(Oc2ccccc2)c1C=O	16µM*	2%	13µM*	?	-4%
CCCc1nc2ccccc2c(=O)n1N	4%	4%	-6%	1	0%
COc1ccc(C)cc1S(=O)(=O)N1CCOCC1	?	-3%	?	6	11%
Cc1cccc(NC(=O)CN2C(=O)S/C(=C\c3cc(C)n(C)c3C)C2=O)c1	-22%	-4%	18µM*	-2	-13%
CCC(C)NC(=O)CSc1nc2n[nH]c(C)c2c(=N)n1-c1cc(Cl)ccc1C (stereo unspecified)	?	.	16µM*	.	.
SMILES	TDP1 cell CPT	HT1080 IDH1KD tx	DT40 TDP1 no CPT	IL-1B inflam inh	HT1080-NT tox
O=C(COC(=O)C1CC2C=CC1C2)Nc1cccc(S(=O)(=O)N2CCCCCC2)c1 (stereo unspecified)	?	-7%	?	-2	-6%
O=C1N/C(=N\N=C\c2cccs2)SC1Cc1ccc(Cl)cc1 (stereo unspecified)	?	23µM*	?	16	18µM*
COc1ccc(-c2nc(S(=O)(=O)c3ccc(C)cc3)c(N3CCCCC3)o2)cc1	-26%	.	?	.	.
CC(C)c1ccc(Nc2nc(Cl)nc(Cl)n2)cc1	-14%	-6%	?	3	-6%
CCCCNC(=O)C1(C)CCN1C(=O)c1ccc(C)c(F)c1 (stereo unspecified)	-5%	?	0%	36	16%
COc1ccc(-c2csc(NC(=S)NC(=O)/C=C/c3ccco3)n2)cc1OC	4.6µM*	18µM*	4.6µM*	-13	12µM*
COc1cc(NC(=O)CSc2ccc(-c3sc(C)nc3C)nn2)cc(OC)c1	21µM*	.	18µM*	.	.
Cc1sc2nc(COC(=O)CNC(=O)c3ccc(C(C)(C)C)cc3)[nH]c(=O)c2c1C	-3%	15%	-6%	29	13%
Cc1ccc2oc(=O)c(/C=C(\O)c3sc(C)nc3C)nc2c1	?	0%	23µM*	24	2%
CCN1C(=O)C(c2ccc(O)cc2)(c2ccc(O)cc2)c2ccccc21	2%	-5%	-1%	-94*	-10%
O=[N+]([O-])c1cccc(N=NNc2cccc([N+](=O)[O-])c2)c1	?	4%	18µM*	-30	7%
COc1ccc(N2CCN(S(=O)(=O)CCNC(=O)c3ccc(OC(C)C)cc3)CC2)cc1	-2%	.	-18%	.	.
Cc1cccc(Nc2nc(-c3cccs3)cs2)n1	?	-28%	23µM*	-15	-18%
CCCC(=O)Nc1nc(C)c(-c2csc(Nc3ccc(Cl)cc3)n2)s1	12µM*	-21%	?	-21	-21%
Cc1onc(C(=O)NCc2ccccn2)c1[N+](=O)[O-]	-4%	0%	-5%	-3	-3%
CCN(Cc1ccccc1)C(=O)c1cc(-c2ccc(OC)c(OC)c2)nc2ccccc12	?	-10%	?	5	-11%
CCOc1cc(C(=O)N/N=C/c2cn(-c3ccccc3)nc2-c2cc3ccccc3o2)cc(OCC)c1OCC	23µM*	11%	13µM*	22	-4%
O=C(CSc1nc2ccccc2c(=O)n1-c1ccc(OC(F)F)cc1)NC1CC1	?	10%	?	-1	-4%

Screening results from PubChem.
